# Results taken from paper PMC12820563, “FoxP3 forms a head-to-head dimer in vivo and stabilizes its multimerization on adjacent microsatellites”.
# In all, about 16,000 sequences were measured (“rpm ratio (pull-down/input)”: median about 0.94, highest 2% from about 1.7 on). The sample as a whole holds a higher share of the highest values than the screen did.
# Biological target: T1, MBP-FoxP1dN (Mus musculus, UniProt P58462 326-579)
# T1 sequence: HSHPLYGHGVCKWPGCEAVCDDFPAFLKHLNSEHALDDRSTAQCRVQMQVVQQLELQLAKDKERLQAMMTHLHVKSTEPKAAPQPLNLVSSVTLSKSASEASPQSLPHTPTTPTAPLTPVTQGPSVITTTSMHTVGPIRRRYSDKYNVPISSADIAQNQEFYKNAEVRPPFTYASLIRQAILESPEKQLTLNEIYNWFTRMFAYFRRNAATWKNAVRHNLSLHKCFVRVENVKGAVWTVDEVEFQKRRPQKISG
# Assay: PD-seq (MBP pull-down with sequencing); 20 mM Tris-HCl pH 7.5, 100 mM NaCl, 1.5 mM MgCl2, 0.4 uM protein, 0.1 uM dsDNA library, 30 min, room temperature, amylose pull-down; high values mean tight binding
# Conditions: protein: recombinant; tags: His6-MBP; chain copies: 2; dsDNA, one strand shown
# In short: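 Mouse FoxP3 or FoxP1 fragment lacking the N-terminus, His6-MBP-tagged and expressed in E. coli, was incubated at 0.4 µM with 0.1 µM Klenow-filled degenerate double-stranded DNA library for 30 min at room temperature in Tris pH 7.5 buffer with NaCl and MgCl2. Complexes captured on amylose resin were washed three times and their DNA sequenced on Illumina. Binding is reads-per-million enrichment of pull-down over input, replicates pooled.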
row,Sequence,binding signal
1,GATGATTGTTCTCCCAGCTGATGAATTCTCGCGCTCGAGTAAACAAATTTTCCTAATCTTTCTGTTCAAGCGCCATCTAC,0.835 RPM ratio (pull-down/input)
2,GATGATTGTTCTCCCAGCTGATGAATTTGCAGTTTCGAGTAAACAAATTTTCCTAATCTTTCTGTTCAAGCGCCATCTAC,1.02 RPM ratio (pull-down/input)
3,GATGATTGTTCTCCCAGCTGATGAATTGTGATGATCGAGTAAACAAATTTTCCTAATCTTTCTGTTCAAGCGCCATCTAC,1.42 RPM ratio (pull-down/input)
4,GATGATTGTTCTCCCAGCTGATGAATTCTCCCAATCGAGTAAACAAATTTTCCTAATCTTTCTGTTCAAGCGCCATCTAC,0.958 RPM ratio (pull-down/input)
5,GATGATTGTTCTCCCAGCTGATGAATTGTTTTGCTCGAGTAAACAAATTTTCCTAATCTTTCTGTTCAAGCGCCATCTAC,1.95 RPM ratio (pull-down/input)
6,GATGATTGTTCTCCCAGCTGATGAATTAAATCTGTCGAGTAAACAAATTTTCCTAATCTTTCTGTTCAAGCGCCATCTAC,0.778 RPM ratio (pull-down/input)
7,GATGATTGTTCTCCCAGCTGATGAATTAGTACTGTCGAGTAAACAAATTTTCCTAATCTTTCTGTTCAAGCGCCATCTAC,1 RPM ratio (pull-down/input)
8,GATGATTGTTCTCCCAGCTGATGAATTTGATTGCTCGAGTAAACAAATTTTCCTAATCTTTCTGTTCAAGCGCCATCTAC,1.16 RPM ratio (pull-down/input)
9,GATGATTGTTCTCCCAGCTGATGAATTTATTGAATCGAGTAAACAAATTTTCCTAATCTTTCTGTTCAAGCGCCATCTAC,1.28 RPM ratio (pull-down/input)
10,GATGATTGTTCTCCCAGCTGATGAATTAACAACATCGAGTAAACAAATTTTCCTAATCTTTCTGTTCAAGCGCCATCTAC,2.17 RPM ratio (pull-down/input)
11,GATGATTGTTCTCCCAGCTGATGAATTATGTCGCTCGAGTAAACAAATTTTCCTAATCTTTCTGTTCAAGCGCCATCTAC,1.01 RPM ratio (pull-down/input)
12,GATGATTGTTCTCCCAGCTGATGAATTATTCTTATCGAGTAAACAAATTTTCCTAATCTTTCTGTTCAAGCGCCATCTAC,1.08 RPM ratio (pull-down/input)
13,GATGATTGTTCTCCCAGCTGATGAATTTGTGTGTTCGAGTAAACAAATTTTCCTAATCTTTCTGTTCAAGCGCCATCTAC,1.59 RPM ratio (pull-down/input)
14,GATGATTGTTCTCCCAGCTGATGAATTAGACGTATCGAGTAAACAAATTTTCCTAATCTTTCTGTTCAAGCGCCATCTAC,1.02 RPM ratio (pull-down/input)
15,GATGATTGTTCTCCCAGCTGATGAATTGAAAGCATCGAGTAAACAAATTTTCCTAATCTTTCTGTTCAAGCGCCATCTAC,1.2 RPM ratio (pull-down/input)
16,GATGATTGTTCTCCCAGCTGATGAATTCATGTTATCGAGTAAACAAATTTTCCTAATCTTTCTGTTCAAGCGCCATCTAC,1.78 RPM ratio (pull-down/input)

row,Sequence,binding signal
1,GATGATTGTTCTCCCAGCTGATGAATTGCATCTATCGAGTAAACAAATTTTCCTAATCTTTCTGTTCAAGCGCCATCTAC,1.75 RPM ratio (pull-down/input)
2,GATGATTGTTCTCCCAGCTGATGAATTTCTGCAGTCGAGTAAACAAATTTTCCTAATCTTTCTGTTCAAGCGCCATCTAC,0.883 RPM ratio (pull-down/input)
3,GATGATTGTTCTCCCAGCTGATGAATTCAACTCGTCGAGTAAACAAATTTTCCTAATCTTTCTGTTCAAGCGCCATCTAC,0.869 RPM ratio (pull-down/input)
4,GATGATTGTTCTCCCAGCTGATGAATTGTTGTAATCGAGTAAACAAATTTTCCTAATCTTTCTGTTCAAGCGCCATCTAC,1.96 RPM ratio (pull-down/input)
5,GATGATTGTTCTCCCAGCTGATGAATTGTTCCGATCGAGTAAACAAATTTTCCTAATCTTTCTGTTCAAGCGCCATCTAC,1.04 RPM ratio (pull-down/input)
6,GATGATTGTTCTCCCAGCTGATGAATTTTAGGGGTCGAGTAAACAAATTTTCCTAATCTTTCTGTTCAAGCGCCATCTAC,0.805 RPM ratio (pull-down/input)
7,GATGATTGTTCTCCCAGCTGATGAATTATTGATGTCGAGTAAACAAATTTTCCTAATCTTTCTGTTCAAGCGCCATCTAC,1.85 RPM ratio (pull-down/input)
8,GATGATTGTTCTCCCAGCTGATGAATTAGGTATATCGAGTAAACAAATTTTCCTAATCTTTCTGTTCAAGCGCCATCTAC,0.972 RPM ratio (pull-down/input)
9,GATGATTGTTCTCCCAGCTGATGAATTACTATATTCGAGTAAACAAATTTTCCTAATCTTTCTGTTCAAGCGCCATCTAC,1.23 RPM ratio (pull-down/input)
10,GATGATTGTTCTCCCAGCTGATGAATTCTAAAGATCGAGTAAACAAATTTTCCTAATCTTTCTGTTCAAGCGCCATCTAC,0.85 RPM ratio (pull-down/input)
11,GATGATTGTTCTCCCAGCTGATGAATTTGAAATCTCGAGTAAACAAATTTTCCTAATCTTTCTGTTCAAGCGCCATCTAC,0.737 RPM ratio (pull-down/input)
12,GATGATTGTTCTCCCAGCTGATGAATTTCTAGCATCGAGTAAACAAATTTTCCTAATCTTTCTGTTCAAGCGCCATCTAC,1.06 RPM ratio (pull-down/input)
13,GATGATTGTTCTCCCAGCTGATGAATTTTGTTTGTCGAGTAAACAAATTTTCCTAATCTTTCTGTTCAAGCGCCATCTAC,2.66 RPM ratio (pull-down/input)
14,GATGATTGTTCTCCCAGCTGATGAATTTACACAATCGAGTAAACAAATTTTCCTAATCTTTCTGTTCAAGCGCCATCTAC,1.87 RPM ratio (pull-down/input)
15,GATGATTGTTCTCCCAGCTGATGAATTCTCTGGCTCGAGTAAACAAATTTTCCTAATCTTTCTGTTCAAGCGCCATCTAC,0.769 RPM ratio (pull-down/input)
16,GATGATTGTTCTCCCAGCTGATGAATTGACAGGATCGAGTAAACAAATTTTCCTAATCTTTCTGTTCAAGCGCCATCTAC,1.1 RPM ratio (pull-down/input)
